“And” between values parts separate entries of the source, which are not always exact repeats. Equal values may be shown once. The source made the active and inactive calls. The calls were made as follows: active = hit-call score of the fitted dose curve at least 0.9, where 1 is the maximum; inactive = score below 0.9.
Experiments:
[1] = read-out: Tissue plasminogen activator (tPA), PLAT (gene 5327); assay: BSK_BE3C_tPA: BioMAP Diversity Plus: BE3C Assay for Tissue plasminogen activator (tPA) Biomarker Activity (AID 2283041); settings: primary human bronchial epithelial cells; actives raise or lower the signal
Outline: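 Primary human lung bronchial epithelial cultures receive test chemical; after 24 h, tPA is quantified by ELISA, and gain or loss of signal is fitted bidirectionally relative to DMSO baseline.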

[2] = read-out: Interleukin-8 (IL8), CXCL8 (gene 3576); assay: BSK_CASM3C_IL8: BioMAP Diversity Plus: CASM3C Assay for Interleukin-8 (IL8) Biomarker Activity (AID 2283042); settings: primary human coronary artery smooth muscle cells; actives raise or lower the signal;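 also: IL-8 protein level quantified by ELISA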
[3] = read-out: Human Leukocyte Antigen - DR isotype (HLADR), HLA-DRA (gene 3122); assay: BSK_CASM3C_HLADR: BioMAP Diversity Plus: CASM3C Assay for Human Leukocyte Antigen - DR isotype (HLADR) Biomarker Activity (AID 2283043); settings: primary human coronary artery smooth muscle cells; actives raise or lower the signal;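 also: cell-surface HLA-DR protein level quantified by ELISA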
[4] = read-out: Macrophage colony-stimulating factor (MCSF), CSF1 (gene 1435); assay: BSK_CASM3C_MCSF: BioMAP Diversity Plus: CASM3C Assay for Macrophage colony-stimulating factor (MCSF) Biomarker Activity (AID 2283044); settings: primary human coronary artery smooth muscle cells; actives raise or lower the signal;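 also: M-CSF protein amount quantified by ELISA after 24 h exposure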
[5] = read-out: Low-density lipoprotein receptor (LDLR), LDLR (gene 3949); assay: BSK_CASM3C_LDLR: BioMAP Diversity Plus: CASM3C Assay for Low-density lipoprotein receptor (LDLR) Biomarker Activity (AID 2283045); settings: primary human coronary artery smooth muscle cells; actives raise or lower the signal;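 also: LDLR protein level on the cell surface quantified by ELISA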
[6] = read-out: Monocyte Chemoattractant Protein-1 (MCP1), CCL2 (gene 6347); assay: BSK_CASM3C_MCP1: BioMAP Diversity Plus: CASM3C Assay for Monocyte Chemoattractant Protein-1 (MCP1) Biomarker Activity (AID 2283046); settings: primary human coronary artery smooth muscle cells; actives raise or lower the signal;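 also: MCP-1 level quantified by ELISA 24 h after dosing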
[7] = BSK_CASM3C_Proliferation: Cell Proliferation Assessment in the BioMAP Diversity Plus: CASM3C Assay (AID 2283047); settings: primary human coronary artery smooth muscle cells;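 also: sulforhodamine B total protein stain as relative cell number at 560 nm; sub-confluent cells exposed 48 h before staining; fitted both ways against DMSO so gain or loss of cell number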
[8] = read-out: Monokine induced gamma interferon (MIG), CXCL9 (gene 4283); assay: BSK_CASM3C_MIG: BioMAP Diversity Plus: CASM3C Assay for Monokine induced gamma interferon (MIG) Biomarker Activity (AID 2283048); settings: primary human coronary artery smooth muscle cells; actives raise or lower the signal;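 also: MIG protein level measured by ELISA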
[9] = read-out: serum amyloid A (SAA), SAA1 (gene 6288); assay: BSK_CASM3C_SAA: BioMAP Diversity Plus: CASM3C Assay for serum amyloid A (SAA) Biomarker Activity (AID 2283049); settings: primary human coronary artery smooth muscle cells; actives raise or lower the signal;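 also: SAA protein level quantified by ELISA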
[10] = BSK_CASM3C_SRB: Viability Assessment in the BioMAP Diversity Plus: CASM3C Assay (AID 2283050); settings: primary human coronary artery smooth muscle cells;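 also: total protein by SRB staining as cytotoxicity measure in parallel cultures; cells exposed to compound for 24 h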

Measured: AC50

CN(C)C(=O)Nc1cccc(C(F)(F)F)c1
inactive: all assays above

COc1cccc(C(=O)NN(C(=O)c2cc(C)cc(C)c2)C(C)(C)C)c1C
inactive: all assays above

CCOP(=O)(SC(C)CC)N1CCSC1=O (centres undefined)
inactive: all assays above

CCC(CC)Nc1c([N+](=O)[O-])cc(C)c(C)c1[N+](=O)[O-]
active: [7] 13.9 µM
inactive: all other assays above

FC(F)C(F)(F)OCC(Cn1cncn1)c1ccc(Cl)cc1Cl (centres undefined)
inactive: all assays above

CCOP(=O)(OCC)Oc1cc(C)nc(C(C)C)n1
active: [5] 20 µM
inactive: all other assays above

CSc1nc(NC(C)C)nc(NC(C)C)n1
inactive: all assays above

C[N+]1(C)CCCCC1
inactive: all assays above

CNC(=O)ON=C(SC)C(=O)N(C)C
inactive: all assays above

CCNc1nc(Cl)nc(NC(C)(C)C#N)n1
active: [3] 9.89 µM
inactive: all other assays above

Cc1cc(C2CC2)nc(Nc2ccccc2)n1
active: [7] 14.4 µM
inactive: all other assays above

S=C1NCCN1
inactive: all assays above

C=C(C)[C@H]1Cc2c(ccc3c2O[C@@H]2COc4cc(OC)c(OC)cc4[C@@H]2C3=O)O1
active: [7] 3.97 µM
inactive: all other assays above

CCCSP(=O)(OCC)Oc1ccc(Br)cc1Cl (centres undefined)
active: [1] 13.4 µM | [7] 32.1 µM
inactive: all other assays above

CCCCOC(=O)[C@@H](C)Oc1ccc(Oc2ccc(C#N)cc2F)cc1
inactive: all assays above

CC1(C(=O)Nc2ccc(O)c(Cl)c2Cl)CCCCC1
inactive: all assays above

O=c1ccc(=O)[nH][nH]1
inactive: all assays above

O=[N+]([O-])c1cc(C(F)(F)F)c(Cl)c([N+](=O)[O-])c1Nc1ncc(C(F)(F)F)cc1Cl
active: [1] 20 µM | [2] 4.49 µM and 10.8 µM | [3] 2.16 µM and 10 µM | [4] 1.72 µM and 6.05 µM | [6] 4.23 µM and 9.83 µM | [7] 2.28 µM and 1.22 µM | [8] 3.98 µM and 8.05 µM | [9] 3.5 µM and 6.78 µM | [10] 2.04 µM and 5.51 µM
inactive: [5]

CCOP(=S)(OCC)OC(Cl)C(Cl)(Cl)Cl (centres undefined)
active: [7] 37 µM
inactive: all other assays above

CN(C)NC(=O)CCC(=O)O
inactive: all assays above

CC(COc1ccc(Oc2ccccc2)cc1)Oc1ccccn1 (centres undefined)
active: [7] 31.8 µM
inactive: all other assays above

N#CSCSC#N
inactive: [1] | [5]
active: [2] 16.1 µM | [3] 21.4 µM | [4] 16.1 µM | [6] 20.5 µM | [7] 2.16 µM | [8] 14.1 µM | [9] 30.2 µM | [10] 14.6 µM

Cc1nn(-c2cc(NS(C)(=O)=O)c(Cl)cc2Cl)c(=O)n1C(F)F
inactive: all assays above

CC[C@H](C)[C@H]1O[C@]2(C=C[C@@H]1C)C[C@@H]1C[C@@H](C/C=C(\C)[C@@H](O[C@H]3C[C@H](OC)[C@@H](O[C@H]4C[C@H](OC)[C@@H](NC)[C@H](C)O4)[C@H](C)O3)[C@@H](C)/C=C/C=C3\CO[C@@H]4[C@H](O)C(C)=C[C@@H](C(=O)O1)[C@]34O)O2
active: [2] 14.2 µM | [3] 12.6 µM | [4] 11.6 µM | [6] 12.9 µM | [7] 5.53 µM | [8] 13.7 µM | [9] 9.71 µM | [10] 11.6 µM
inactive: [1] | [5]

CC(C)=CC1C(C(=O)OCN2C(=O)C3=C(CCCC3)C2=O)C1(C)C (centres undefined)
active: [7] 20 µM
inactive: all other assays above

CCOP(=S)(OCC)Oc1ccc2c(C)c(Cl)c(=O)oc2c1
active: [7] 20 µM
inactive: all other assays above

Cc1ccn2nc(S(=O)(=O)Nc3c(F)cccc3F)nc2n1
inactive: all assays above

CCCCN(CC)c1c([N+](=O)[O-])cc(C(F)(F)F)cc1[N+](=O)[O-]
inactive: all assays above

CCOC(=O)COc1cc(-c2nn(C)c(OC(F)F)c2Cl)c(F)cc1Cl
inactive: all assays above

CC(Oc1cccc(Cl)c1)C(=O)O (centres undefined)
inactive: all assays above

Nc1nc(N)nc(NC2CC2)n1
inactive: all assays above

CCOP(=O)(NC(C)C)Oc1ccc(SC)c(C)c1 (centres undefined)
inactive: all assays above

C#CCC1=C(C)C(OC(=O)C2C(C=C(C)C)C2(C)C)CC1=O (centres undefined)
active: [7] 26.8 µM
inactive: all other assays above

CON=C(C(=O)OC)c1ccccc1CON=C(C)c1cccc(C(F)(F)F)c1
active: [6] 2.68 µM | [7] 8.75 µM
inactive: all other assays above

CCCCOC(=O)c1ccccc1C(=O)O
inactive: all assays above

COP(=O)(OC)C(O)C(Cl)(Cl)Cl (centres undefined)
active: [7] 20 µM
inactive: all other assays above

CCOP(=S)(OCC)SCCSCC
inactive: all assays above

CCCOc1nn(C(=O)NS(=O)(=O)c2ccccc2C(=O)OC)c(=O)n1C
inactive: all assays above

CCC(=O)Nc1ccc(Cl)c(Cl)c1
not listed: [9]
inactive: all other assays above

CC(C1CC1)C(O)(Cn1cncn1)c1ccc(Cl)cc1 (centres undefined)
inactive: all assays above

CCCSP(=O)(OCC)SCCC
inactive: all assays above

CC1=NNC(=O)N(/N=C/c2cccnc2)C1
inactive: all assays above

CCOP(=S)(OCC)Oc1ccc([N+](=O)[O-])cc1
inactive: all assays above

CC(C)[C@H](C(=O)O[C@H](C#N)c1cccc(Oc2ccccc2)c1)c1ccc(Cl)cc1
active: [7] 9.47 µM
inactive: all other assays above

O=C(O)c1cc(Oc2ccc(C(F)(F)F)cc2Cl)ccc1[N+](=O)[O-]
inactive: all assays above

CCc1cccc(CC)c1N(COC)C(=O)CCl
inactive: all assays above

COP(=O)(OC)SCn1c(=O)oc2cc(Cl)cnc21
active: [4] 9.42 µM | [6] 20 µM | [7] 21.5 µM | [8] 38.8 µM | [10] 24.7 µM
inactive: all other assays above

COc1cc(OC)nc(Sc2cccc(Cl)c2C(=O)O)n1
inactive: all assays above

CCCOCC(=Nc1ccc(Cl)cc1C(F)(F)F)n1ccnc1
active: [1] 32.8 µM | [6] 26 µM | [7] 32.7 µM | [8] 20 µM
inactive: all other assays above

C[Si](Cn1cncn1)(c1ccc(F)cc1)c1ccc(F)cc1
inactive: all assays above

CC(=NC#N)N(C)Cc1ccc(Cl)nc1
inactive: all assays above

CSC1=N[C@@](C)(c2ccccc2)C(=O)N1Nc1ccccc1
active: [7] 11.5 µM
inactive: all other assays above

CN1COCN(Cc2cnc(Cl)s2)C1=N[N+](=O)[O-]
inactive: all assays above

CN(C)[C@@H]1C(=O)C(C(N)=O)=C(O)[C@@]2(O)C(=O)C3=C(O)c4c(O)cccc4[C@@](C)(O)[C@H]3[C@H](O)[C@@H]12
active: [7] 28.7 µM and 11 µM
inactive: all other assays above

COc1ccc(C(=CC(=O)N2CCOCC2)c2ccc(Cl)cc2)cc1OC
active: [4] 2.5 µM | [6] 6.65 µM
inactive: all other assays above

CCOC(=O)CC(SP(=O)(OC)OC)C(=O)OCC (centres undefined)
inactive: all assays above

CCc1cccc(C)c1N(C(=O)CCl)C(C)COC (centres undefined)
inactive: all assays above

CCC(=NOC/C=C/Cl)C1=C(O)CC(C2CCOCC2)CC1=O (centres undefined)
inactive: all assays above

COP(=O)(NC(C)=O)SC (centres undefined)
inactive: all assays above

C#CC(C)(C)NC(=O)c1cc(Cl)cc(Cl)c1
inactive: all assays above

Nc1c(Cl)cc([N+](=O)[O-])cc1Cl
inactive: all assays above

CNC(=O)ON=C(C)SC
inactive: all assays above

CSc1nnc(C(C)(C)C)c(=O)n1N
active: [5] 4.43 µM
inactive: all other assays above

CCCCSP(=O)(SCCCC)SCCCC
active: [4] 29.4 µM | [7] 36.8 µM | [10] 31.7 µM
inactive: all other assays above

COP(=O)(OC)OC(Br)C(Cl)(Cl)Br (centres undefined)
active: [2] 32.2 µM | [4] 27.7 µM | [6] 28.6 µM | [7] 11.2 µM | [8] 29.8 µM | [9] 29.9 µM | [10] 28.8 µM
inactive: [1] | [3] | [5]

CCOP(=S)(Oc1cnc(C(C)(C)C)nc1)OC(C)C (centres undefined)
active: [7] 32.2 µM
inactive: all other assays above

CCc1cnc(C2=NC(C)(C(C)C)C(=O)N2)c(C(=O)O)c1 (centres undefined)
inactive: all assays above

CC(C)N(C(=O)SCC(Cl)=C(Cl)Cl)C(C)C
active: [4] 34.4 µM | [7] 37.1 µM | [10] 32.4 µM
inactive: all other assays above

CCOP(=S)(OCC)Oc1cc(C)nc(C(C)C)n1
active: [7] 14.3 µM
inactive: all other assays above

CNc1cnn(-c2cccc(C(F)(F)F)c2)c(=O)c1Cl
inactive: all assays above

CNC(=O)Oc1cccc2c1OC(C)(C)O2
inactive: all assays above
